Assay outcomes deposited in PubChem by several laboratories.
Hits are enriched below; roughly 4.7% of the tested compounds scored in any of these assays.
DUSP3 inh = VHR1 phosphatase inhibitors, primary screen, biochemical, absorbance, uHTS; recombinant VHR phosphatase, pNPP absorbance; inhibition, % at 13.3 µM; Dual specificity protein phosphatase 3 (Homo sapiens), P51452; hit rate 0.52% among 290,000; in the data active means inhibition above about 50%
Target sequence (P51452 whole entry, looked up): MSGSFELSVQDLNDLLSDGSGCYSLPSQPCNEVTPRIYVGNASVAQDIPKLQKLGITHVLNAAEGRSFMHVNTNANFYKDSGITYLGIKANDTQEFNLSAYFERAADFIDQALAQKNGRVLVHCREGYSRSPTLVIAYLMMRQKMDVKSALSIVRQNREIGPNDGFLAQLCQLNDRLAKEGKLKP
CCHF vOTU inh = CCHFV vOTU protease inhibitors, primary screen, biochemical, Pep-AMC substrate, fluorescence. Crimean-Congo hemorrhagic fever virus L polyprotein viral ovarian tumor (vOTU) protease …. inhibition, % at 11.5 µM. hit rate 0.55% among 370,000; further: 0% = vehicle wells with enzyme and 100% = no enzyme wells
GDH-TPI counter-1 = GDH-TPI coupling enzyme inhibitors, primary screen, artefact control for M. tuberculosis FBA inhibitor project, biochemical, absorbance, full deck | inhibition, % at 4.8 µM | GDH-TPI coupled enzyme counterscreen, NADH absorbance | hit rate 1.2% among 360,000;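 further: 0% = DMSO wells and 100% = wells lacking the enzyme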
FBA Mtb inh = Mtb FBA enzyme inhibitors, primary screen, biochemical, fluorescence, strain H37Rv; inhibition, % at 1 µM; hit rate 2.3% among 360,000; purified M. tuberculosis FBA, fluorescence read-out; Fructose-bisphosphate aldolase (Mycobacterium tuberculosis (strain ATCC 25618 / H37Rv)), …; in the data active means inhibition above about 27%;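 further: 0% = vehicle and 100% = reference inhibitor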
Target sequence (P9WQA3 whole entry, looked up): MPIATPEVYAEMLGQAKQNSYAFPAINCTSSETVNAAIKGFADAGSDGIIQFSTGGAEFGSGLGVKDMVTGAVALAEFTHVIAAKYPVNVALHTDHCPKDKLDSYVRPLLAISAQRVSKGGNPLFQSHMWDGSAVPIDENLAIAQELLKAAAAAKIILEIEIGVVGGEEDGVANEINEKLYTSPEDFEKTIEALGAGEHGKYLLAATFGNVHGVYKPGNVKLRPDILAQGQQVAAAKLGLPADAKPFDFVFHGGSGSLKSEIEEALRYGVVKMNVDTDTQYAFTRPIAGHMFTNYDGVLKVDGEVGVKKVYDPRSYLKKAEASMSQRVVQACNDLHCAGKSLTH
RecA splice inh = Mtb RecA intein splicing inhibitors, primary screen, biochemical, fluorescence, HTS | Protein RecA (Mycobacterium tuberculosis (strain ATCC 25618 / H37Rv)), P9WHJ3 | cell-free RecA intein splicing | inhibition, % (test concentration not listed) | hit rate 0.75% among 290,000; in the data active means inhibition above about 30%;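 further: 0% = vehicle wells and 100% = reference inhibitor control wells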
3CLpro inhibitor = SARS-CoV 3CLpro protease inhibitors, primary screen, biochemical, quenched FRET. Replicase polyprotein 1ab (Severe acute respiratory syndrome coronavirus), P0C6X7. recombinant SARS-CoV 3CLpro, quenched FRET peptide cleavage. inhibition, % at 6 µM. hit rate 0.14% among 290,000. AID 1706, 2009; in the data active means inhibition above about 12%
Mtb FBA confirm = M. tuberculosis aldolase blockers, biochemical, fluorescence, strain H37Rv, confirmation. AID 651616, 2012. shares compounds with FBA Mtb inh. hit rate 78% among 5,600. inhibition, % at 1 µM. purified M. tuberculosis FBA, fluorescence read-out; in the data active means inhibition above about 27%;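 further: 0% = vehicle wells and 100% = reference inhibitor wells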
GDH-TPI counter-2 = GDH-TPI coupling enzyme inhibitors, artefact control for M. tuberculosis FBA inhibitor project, biochemical, fluorescence, high throughput | shares compounds with FBA Mtb inh | GDH-TPI coupled enzyme counterscreen | inhibition, % at 1 µM | hit rate 81% among 5,600; in the data active means inhibition above about 10%
GDH-TPI DR = GDH-TPI coupling enzyme inhibitors, dose response, artefact control for M. tuberculosis FBA inhibitor project, biochemical, fluorescence, IC50 | GDH-TPI coupled enzyme assay, artifact counterscreen | shares compounds with FBA Mtb inh | AID 652145, 2013 | IC50, µM | hit rate 79% among 170; call rule not given here
* marks the source's active call; other numbers are inactive results; . = not tested or not shown; + = active, no number; ! = a repeat was not active. Unless noted, no stated cut-off is given here; in the data, active means inhibition above about 30%; inactive means the rest.

SMILES	DUSP3 inh	CCHF vOTU inh	GDH-TPI counter-1	FBA Mtb inh	RecA splice inh	3CLpro inhibitor	Mtb FBA confirm	GDH-TPI counter-2	others
CCOC(=O)c1c(-c2ccccc2)oc2ccc(OC(C)=O)cc12	29	-19	10	43*	14	5	2	-4
CCOC(=O)CCCCCN1C(=O)c2cccc3cccc(c23)C1=O	21	-7	19	28*	3	2	113*	67*
CC(C)CNC(=O)c1c(N)n(Cc2ccc3c(c2)OCO3)c2nc3ccccc3nc12	-2	-10	12	27*	55*	9	79*	66*
C[C@H](CO)N1C[C@H](C)[C@@H](CN(C)S(=O)(=O)c2cn(C)cn2)Oc2ccc(NC(=O)Cc3ccccc3)cc2C1=O	.	-8	-6	11	.	.	.	.
O=C(C(=O)N1CCC(CNS(=O)(=O)c2cccc(C(F)(F)F)c2)CC1)c1cc2ccccc2o1	.	9	.	.	.	.	.	.
COc1ccc(/C=C/c2c(-c3ccc(OC)cc3)oc3cccnc23)cc1	25	7	12	41*	-2	-7	4	-2
Cc1cc(C)c2nc(NCCCNC(=S)NCCCN(C)C)c(C#N)cc2c1	32	-18	1	58*	-71	-2	52*	43*
COc1ccc2oc(=O)c(C(=O)N3CCN(C(=O)c4ccco4)CC3)cc2c1	7	-47	1	34*	-19	8	115*	76*
O=C1c2ccccc2NC(c2ccccn2)N1c1ccccc1F (stereo unspecified)	8	-80	3	62*	-7	-1	+	199*
CC(=O)NNC(=O)c1[nH]c2ccc(Br)cc2c1-c1ccccc1	-2	1	1	1	6	3	.	.
CCOc1cc(CNCc2ccncc2)cc(Cl)c1OC	14	-1	12	1	0	-1	.	.
COc1ccc(CC(=O)Nc2ccc(/C(C)=N\NC(=O)c3ccc(Br)o3)cc2)cc1	-4	6	9	-2	0	-5	.	.
O=C(O)C1CSC(c2ccc3c(c2)OCO3)N1 (stereo unspecified)	-7	-5	0	42*	0	-2	-6	-4
CCCCCCC(=O)N=Nc1c(O)[nH]c2ccc([N+](=O)[O-])cc12	0	4	2	3	1	1	.	.
O=C(OCc1cn(Cc2cccc(Cl)c2)nn1)N1CCOCC1	.	2	.	.	.	.	.	.
S=c1[nH]nc(-c2c[nH]c3ccccc23)o1	.	6	3	50*	2	-4	0	-2
CC1=CC(c2ccccc2)n2nc(NC(=O)CCCC(=O)O)nc2N1 (stereo unspecified)	-32	-63	-5	62*	-7	-1	83*	73*
CC1CCCCN1CCNC(=O)c1cnn2ccccc12 (stereo unspecified)	6	2	16	40*	1	-4	23	14*
Cc1ccc(N(CC(=O)N2CCN(Cc3ccccc3)CC2)S(C)(=O)=O)cc1C	43	-10	-2	2	2	-8	.	.
N#Cc1cccc(S(=O)(=O)NCC(=O)OCC(=O)NCc2ccccc2)c1	.	8	-4	-1	.	.	.	.
Clc1ccc(SCc2cn3ccccc3n2)cc1	22	4	0	61*	3	-2	+	+
CS(=O)(=O)c1ccc(C(=O)NC2CCCc3ccccc32)cc1 (stereo unspecified)	13	.	-3	2	0	-1	.	.
O=C(NCc1ccc(F)cc1)Nc1cccc(Cl)c1	-6	-6	-4	-2	-3	3	.	.
Cc1ccc(C(=O)Nc2nnc(S(=O)(=O)N3CCC(C)CC3)s2)cc1	-13	10	-3	1	-6	3	.	.
CC1(C)Cc2c(c(-c3ccccc3)[nH]c(=O)c2C#N)CS1	29	5	25	29*	1	0	44*	50*
SMILES	DUSP3 inh	CCHF vOTU inh	GDH-TPI counter-1	FBA Mtb inh	RecA splice inh	3CLpro inhibitor	Mtb FBA confirm	GDH-TPI counter-2	others
COc1ccc(-c2nc3ccc(N4CCCC4)cc3c(=O)[nH]2)cc1OC	21	-45	24	27*	-6	-6	5	-7
Cc1oc2c(c(C)cc3oc(=O)c(CC(=O)N[C@@H](CC(C)C)C(=O)O)c(C)c32)c1C	3	-10	11	31*	-3	-1	85*	64*
CCCCNC(=O)Nc1nnc(-c2ccccc2)o1	-29	-5	-9	22	0	-2	.	.
O=c1nc2ccc(Cl)cn2c2ccc(S(=O)(=O)N3CCCCC3)cc12	2	-56	11	60*	-20	6	1	5
O=C(Nc1nc2ccccc2s1)c1cc(-c2ccco2)nc2ccccc12	21	-17	17	6	1	-6	.	.
CNc1cncc(-c2cccc(C(C)=O)c2)n1	.	11	18	0	.	.	.	.
CCCCNC(=O)COC(=O)c1cc2c(C)nn(-c3ccccc3)c2s1	7	-1	14	29*	2	-3	+	178*
COc1ccc(-c2cn3cc(C)ccc3n2)cc1F	4	-15	8	37*	.	-5	77*	65*
O=C(O)CSc1cccc2cccnc12	-20	-21	-1	27*!	-2	-3	8	10*
CC(C)Cc1nc(N2CCOCC2)c(C#N)c2c1COC(C)(C)C2	2	-7	10	37*	3	-3	-1	-1
COc1cc(/C=N/NC(=O)C2=NNC(=O)C2C)ccc1O (stereo unspecified)	-24	1	22	-1	-7	2	.	.
CC(C)OCC1Cn2c(nc3c2c(=O)n(C)c(=O)n3C)O1 (stereo unspecified)	12	8	6	0	0	0	.	.
CCC(C)(C)n1nnnc1C(c1cc2cc(C)cc(C)c2[nH]c1=O)N1CCN(Cc2ccc3c(c2)OCO3)CC1 (stereo unspecified)	15	10	3	1	1	4	.	.
C[C@@H]1CN(c2ccc(N3CCN(C(=O)OC(C)(C)C)C[C@H]3C)cc2C#N)C[C@H](C)O1	.	17	.	.	.	.	.	.
